# An excerpt weighted towards active compounds, which were near 11% of everything screened.
# Pf growth 96h: P. falciparum growth inhibition at 96 hour, primary screen for plastid delayed-death inhibitors. actives 6.9% (n = 320,000). Potency, µM (series often up to 28.7 µM), usual class: inhibitors. P. falciparum luciferase reporter growth, 96 h
#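 Two-generation exposure (96 h) targets delayed-death phenotype. Reporter parasites carrying integrated firefly luciferase, in red cells at 2% hematocrit and 0.05% parasitemia final, kept at 37 C, 5% CO2; luminescence loss indicates inhibition.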
# NS1 inh: influenza NS1 inhibition | Potency, µM (titrated, usually from 46.1 µM) | actives 0.4% (n = 270,000); calls by dose curve; also: actives are rising curves; nearly all actives have a fitted effect of over 50% in size
#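 S. cerevisiae expressing influenza A NS1, grown in glucose, washed, then diluted 1:100 into pH 6.0 -URA galactose medium with 23 nl compound. Growth recovery read as OD600; NS1-free strain serves as control.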
# VACV Venus inh: inhibitors of vaccinia virus (Venus reporter); Vaccinia virus Venus reporter expression, fluorescence; AID 720580; actives 0.46% (n = 330,000); Potency, µM (top dose mostly 36.5 µM), actives largely listed as inhibitors; calls by dose curve; tested in A549 cells; also: nearly all actives have a fitted effect of over 30% in size
# HCV inhibitor: blocks hepatitis C virus; Huh7.5.1 HCVcc-Cre infection, luciferase reporter, 44 h; actives 3.4% (n = 340,000); Potency, µM (series often up to 41.8 µM), usual class: inhibitors
#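 A cell-based infection assay in which seeded cells (1,000 per well) receive test compound after 4 h, are inoculated with HCVcc-Cre at approximately 0.5 moi, and are incubated 44 h before luminescence detection.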
# Pf growth 48h: inhibits P. falciparum growth in the first generation, 48 h. P. falciparum luciferase growth in erythrocytes, 48 h. Potency, µM (top dose mostly 28.7 µM), actives largely listed as inhibitors. actives 5.9% (n = 310,000)
#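 Luciferase-expressing P. falciparum in infected erythrocytes (2% hematocrit, 0.1% parasitemia final) in RPMI 1640/0.5% Albumax were exposed to compound for 48 hours at 37 C, 5% CO2; growth read as luminescence.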
# Vaccinia mCherry: vaccinia inhibition (mCherry reporter); Vaccinia virus mCherry reporter infection, fluorescence; Potency, µM (top dose mostly 36.5 µM), usual class: inhibitors; actives 0.63% (n = 310,000); AID 720579; calls by dose curve; tested in A549 cells; also: nearly all actives have a fitted effect of over 35% in size
# Hits are given with their value; . = inactive; ? = inconclusive; / = no result given; [ ] = another dose, or the depositor's remark. Unless noted, calls follow the shape of the dose curve; as a rule, active = well fitted inhibition curve with a large enough effect; inconclusive = small, poorly fitted or top-dose-only effect, or another doubt; inactive = no such curve, though single readings can be large or run the other way.
SMILES,Pf growth 96h,NS1 inh,VACV Venus inh,HCV inhibitor,Pf growth 48h,Vaccinia mCherry
CCN1C(=NCc2cc(OC)c(OC)c(OC)c2)N[C@@H](c2ccccc2)C(C(=O)OC)=C1C,4.65µM,.,.,.,.,.
Cc1cccc(C)c1NC(=O)CSc1nnc(-c2cnccn2)n1C,.,.,.,.,.,.
Cc1ccc(OCC(=O)N/N=C/c2ccc([N+](=O)[O-])o2)cc1,?,.,?,?,10.4µM,?
CCCC(C)C(=O)NCc1ccccc1OC (configuration not stated),.,.,/,.,.,/
O=[N+]([O-])c1cc2c(cc1/C=N/Nc1nc(Nc3ccccc3)nc(N3CCCCC3)n1)OCO2,2.94µM,?,/,?,4.65µM,/
Cc1ccccc1OCC(=O)Nc1ccc(C)c(S(=O)(=O)N2CCCCCC2)c1,?,/,.,?,?,?
O=Cc1ccc(OC(=O)CCCCC(=O)Oc2ccc(C=O)cc2)cc1,0.0033µM,.,/,.,?,/
O=C1C(Nc2ccccc2)=CC(=O)c2ncccc21,/,/,.,/,/,.
C=CCn1c(SCc2nc3ccccc3c(=O)[nH]2)nc2sc3c(c2c1=O)CCCC3,.,.,.[7.34 µM],.,.,.[7.34 µM]
O=C(C1=C[C@H](C2CC2)C[C@H](OCc2ccc(CO)cc2)O1)N1CCN(Cc2ccc3c(c2)OCO3)CC1,?,.,?,?,?,.
Cc1ccc(C)c(NS(=O)(=O)c2ccc3c(c2)NC(=O)CCS3)c1,9.28µM,.,.,.,.,.
CCN1C(=O)[C@H]2[C@@H](c3ccc(-c4cccc(Cl)c4)c(OC)c3)N[C@@](Cc3ccccc3)(C(=O)OC)[C@H]2C1=O,0.41µM,/,?,.,2.1µM,.
O=C(c1ccc(Cl)c(S(=O)(=O)N2CCCCCC2)c1)N1CCCCC1,.,.,/,.,?,/
O=C(CSC1=NS(=O)(=O)c2cc(Cl)ccc2N1)NCc1ccccc1,.,/,.,.,?,.
COc1cc2c(cc1OC)CN(CC(=O)Nc1ccc(S(=O)(=O)N(C)C)cc1)CC2,?,/,.,.,.,.
CCc1cc2c(=O)nc3n(c2s1)Cc1ccccc1/C3=C(/O)c1cccc([N+](=O)[O-])c1,/,.,/,.,.,/
COc1ccc(-c2nc(N)nc(C)c2Oc2ccccc2Br)c(O)c1,.,.,?,?,?,/
CCn1nc(C)c(NC(=O)/C=C/c2cnn(C)c2)c1C,.,.,/,.,.,/
CCOc1ccc(CN(C)C(=O)CCc2ccc(S(=O)(=O)N3CCCCCC3)cc2)cc1,?,/,/,4µM,13µM,/
O=C(NCc1ccco1)C(c1ccccc1)N(Cc1ccccc1)C(=O)Cn1nnc2ccccc21 (configuration not stated),9.28µM,.,?,.,.,.
COc1ccc2nc(/C(C#N)=C\c3ccc(C(=O)O)cc3)[nH]c2c1,.,/,.,.,.,.
COc1ccc(C2CC(C(F)(F)F)n3nc(C(=O)O)c(Cl)c3N2)cc1OC (configuration not stated),.,.,?,.,/,/
CCNc1nc(NCc2ccc(F)cc2)c2cnn(C)c2n1,/,/,.,/,/,.
COC(=O)c1ccc(C(=O)NC2CCCc3c2cnn3-c2ccc(C)c(C)c2)cc1 (configuration not stated),?,.,?,12.6µM,.,?
CCCCc1nc(S(=O)(=O)c2ccc(Cl)cc2)c(N2CCOCC2)o1,.,.,.,.,.,.
SMILES,Pf growth 96h,NS1 inh,VACV Venus inh,HCV inhibitor,Pf growth 48h,Vaccinia mCherry
CCCOc1ccc(NC(=O)OC2CCN(C)CC2)cc1,?,.,.,?,.,.
CC(C)c1ccc(OCC(=O)NC2CC(C)(C)NC(C)(C)C2)c(Br)c1,.,.,/,11.2µM,?,/
Cc1cc(C(=O)OCC(=O)N2CCN(C(=O)c3ccco3)CC2)c(C)n1-c1ccc(F)cc1,.,.,.,.,11.7µM,.
COc1ccc(N=c2oc3cc(O)ccc3cc2C(=O)Nc2ccccn2)cc1OC,.,/,/,?,4.7µM,/
CCOc1cc(/C=N/NC(=O)c2ccccn2)ccc1OC(=O)c1cccs1,9.3µM,.,.,.,.,.
CC(C)c1ccc(NC(=S)NC2CCN(Cc3ccccc3)CC2)cc1,?,.,?,?,10µM,?
Cc1ccccc1N1C(=O)NC(=O)/C(=C\c2cc(Br)c(N3CCOCC3)o2)C1=O,?,.,.,.,.,.
Cc1c(Cl)cccc1NC(=O)C1CCCN(S(C)(=O)=O)C1 (configuration not stated),.,.,/,.,?,/
CCOc1ccccc1-n1c(CNc2ccc(F)cc2)nnc1SCC(=O)NCc1ccco1,.,.,.,.,11.7µM,.
CCN(CC)CCNC(=O)c1ccc(NC(=O)Nc2cccc3ccccc23)cc1,9.3µM,.,.,.,13µM,.
CN(C)c1ccc(C(=O)c2ccccc2)cc1,.,.,/,.,/,/
CCN(CC)c1ccc(S(=O)(=O)N2CCCCC2)cc1NC(=O)C1CSC2(C)CCC(=O)N12 (configuration not stated),?,/,/,.,11.7µM,/
CCCCC1=CC2=CC(=O)C(C)(OC(=O)CC)C(=O)C2=CN1C1CCCCC1 (configuration not stated),9.3µM,.,.,.,?,.
CCOc1cc(C2C(C#N)=C(N)SC(N)=C2C#N)ccc1OCCN1CCOCC1,/,.,.,.,9.28µM,.
CCN(CC)CCNc1cc(C)c(C#N)c2nc3ccccc3n12,.,.,/,.,?,/
Cc1cc(Nc2cccc([N+](=O)[O-])c2)n2c(nc3ccccc32)c1C#N,?,.,?,6.31µM,?,?
Cc1ccc(-c2csc(N(CCCN(C)C)C(=O)c3ccco3)n2)cc1,.,.,.,?,.,.
COc1ccc(C2CC(c3cccs3)=NN2C(=O)CSC2=NCCS2)cc1 (configuration not stated),?,.,/,?,?,/
Cn1c(SCC(=O)NC2CCCCC2)nc2c(c1=O)SCC2,/,/,.,/,/,.
CCc1c(C)sc(NC(=O)OC)c1C(N)=O,4.15µM,.,/,.,.,/
COc1ccc(N2CCN(C(=O)NCc3ccc(C)cc3)CC2)cc1,.,.,.,.,.,?
Cc1oc(-c2cccc(F)c2)nc1CN(Cc1ccccc1)C[C@@H]1CCC(=O)N1,8.3µM,.,.,.,?,.
CCN(C(=O)c1c(C)cc(=O)oc1C)c1ccc2c(c1)OCO2,.,.,/,.,.,/
Cc1nn(Cc2ccc(Cl)cc2Cl)c(C)c1NC(=O)CCl,10µM,.,/,13µM,0.59µM,/
COc1ccc(CC(=O)Nc2ccccc2C(=O)N2CCOCC2)cc1OC,.,.,.,.,.,.
Cc1cc(C(=O)NCc2ccccc2)c(=O)[nH]c1C,.,.,/,.,.,/
CC(=O)Cc1nsc(NC(=O)c2ccc(COc3ccccc3)o2)n1,?,.,/,.,.,/

# Screens (PubChem)
